The supplement of paper PMC6089552
In all, about 3,200 compounds went through this assay and about 300 (9.4%) showed activity. The sample holds actives, similar compounds and a random draw of the others, so the mix is not that of the screen.

System: A673/TR/shEF
Assay: cell viability (LOESS-normalised, relative to median of negative controls) (log2 ratio); higher = more viable cells (less compound effect), active = hit call of the paper (over 3 MAD below the median)
Conditions: treatment time: 72 h
Summary of the method: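 For three days, A673/TR/shEF Ewing sarcoma cells in 384-well plates (1,500 per well) were treated with library compounds at two or more concentrations or with DMSO controls, after doxycycline had been added or withheld 24 h beforehand to induce EWS-FLI1 shRNA knockdown. Viability was read by CellTiter-Glo luminescence on an Envision reader. The data were LOESS-corrected per plate, divided by the median of negative controls and log2-transformed.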

[1] = 0.103 µM, library screen: screen3, EWS-FLI1 expression: high (no doxycycline)
[2] = 0.103 µM, library screen: screen3, EWS-FLI1 expression: low (doxycycline-induced shRNA knockdown)
[3] = 0.308 µM, library screen: screen3, EWS-FLI1 expression: high (no doxycycline)
[4] = 0.308 µM, library screen: screen3, EWS-FLI1 expression: low (doxycycline-induced shRNA knockdown)
[5] = 0.926 µM, library screen: screen3, EWS-FLI1 expression: high (no doxycycline)
[6] = 0.926 µM, library screen: screen3, EWS-FLI1 expression: low (doxycycline-induced shRNA knockdown)
[7] = 2.8 µM, library screen: screen3, EWS-FLI1 expression: high (no doxycycline)
[8] = 2.8 µM, library screen: screen3, EWS-FLI1 expression: low (doxycycline-induced shRNA knockdown)
[9] = 8.3 µM, library screen: screen3, EWS-FLI1 expression: high (no doxycycline)
[10] = 8.3 µM, library screen: screen3, EWS-FLI1 expression: low (doxycycline-induced shRNA knockdown)
[11] = 25 µM, library screen: screen3, EWS-FLI1 expression: high (no doxycycline)
[12] = 25 µM, library screen: screen3, EWS-FLI1 expression: low (doxycycline-induced shRNA knockdown)
[13] = 0.25 µM, library screen: screen1, EWS-FLI1 expression: high (no doxycycline)
[14] = 0.25 µM, library screen: screen1, EWS-FLI1 expression: low (doxycycline-induced shRNA knockdown)
[15] = 2.5 µM, library screen: screen1, EWS-FLI1 expression: high (no doxycycline)
[16] = 2.5 µM, library screen: screen1, EWS-FLI1 expression: low (doxycycline-induced shRNA knockdown)

Measured: cell viability (log2)

CCN(CCO)CCCOc1ccc2c(Nc3cc(CC(=O)Nc4cccc(F)c4)[nH]n3)ncnc2c1
active: [1] -0.49 | [3] -0.395 | [5] -0.452 | [7] -0.473 | [8] -0.112 | [9] -0.446 | [11] -0.681
inactive: [2] -0.0648 | [4] -0.00388 | [6] -0.0458 | [10] -0.0257 | [12] -0.0482

O=C(CSc1nc2ccccc2[nH]1)c1ccc(OC(F)F)cc1
inactive: [13] 0.0646 | [14] 0.0338 | [15] 0.169 | [16] -0.104

CN1CCN(CC(=O)N2c3ccccc3Sc3ccccc32)CC1
inactive: [13] 0.172 | [14] 0.134 | [15] 0.173 | [16] 0.343

CNC(=O)c1c(F)cccc1Nc1nc(Nc2cc3c(cc2OC)CCN3C(=O)CN(C)C)nc2[nH]ccc12
inactive: [1] -0.00474 | [2] 0.0229 | [4] -0.0133 | [6] -0.047
active: [3] -0.215 | [5] -0.468 | [7] -0.729 | [8] -0.119 | [9] -0.785 | [10] -0.103 | [11] -1.04 | [12] -0.185

CCOC(=O)C1=C(C)N=C2SC(C)C(=O)N2C1c1ccc(OC)cc1 (configuration not stated)
inactive: [13] 0.148 | [14] 0.0319 | [15] 0.107 | [16] 0.0438

NC(C(=O)O)c1cccc(O)c1 (configuration not stated)
inactive: 0.25 µM, library screen: screen2, EWS-FLI1 expression: high (no doxycycline) 0.144 | 0.25 µM, library screen: screen2, EWS-FLI1 expression: low (doxycycline-induced shRNA knockdown) 0.0441 | 2.5 µM, library screen: screen2, EWS-FLI1 expression: high (no doxycycline) 0.145 | 2.5 µM, library screen: screen2, EWS-FLI1 expression: low (doxycycline-induced shRNA knockdown) 0.0975

C[C@@H]1CC[C@@]23CCC4(C)[C@@](C=CC5[C@@]6(C)CC[C@H](O)C(C)(C)C6CC[C@]54C)(OC2=O)C3[C@H]1C (some centres not stated)
inactive: [13] 0.00363 | [14] -0.0167 | [15] 0.0828 | [16] -0.0285

COCCOC(=O)C1=C(C)NC(=S)NC1c1ccccc1 (configuration not stated)
inactive: [13] 0.0342 | [14] 0.00808 | [15] 0.0869 | [16] 0.0951

C=C(C)C1Cc2c(cc3oc(CO)cc(=O)c3c2O)O1 (configuration not stated)
inactive: [13] 0.0482 | [14] -0.012 | [15] 0.067 | [16] 0.013

CC[C@@]1(O)C(=O)OCc2c1cc1n(c2=O)Cc2cc3cc(O)ccc3nc2-1
active: [13] -1.78 | [14] -0.267 | [15] -4.23 | [16] -1.06

CCc1c2c(nc3ccc(OC(=O)N4CCC(N5CCCCC5)CC4)cc13)-c1cc3c(c(=O)n1C2)COC(=O)[C@]3(O)CC
inactive: [1] 0.00275 | [2] 0.0626 | [3] -0.0633 | [4] 0.00509 | [6] 0.026
active: [5] -0.241 | [7] -1.31 | [8] -0.173 | [9] -1.95 | [10] -0.414 | [11] -2.57 | [12] -0.647

CC[C@@]1(O)C(=O)OCc2c1cc1n(c2=O)Cc2cc3c(CN(C)C)c(O)ccc3nc2-1
active: [1] -0.373 | [3] -1.79 | [4] -0.321 | [5] -2.4 | [6] -0.459 | [7] -3.72 | [8] -0.844 | [9] -4.21 | [10] -1.11 | [11] -4.26 | [12] -1.44
inactive: [2] -0.0171

C=CC(C)(O)CC/C=C(\C)CCC=C(C)C (configuration not stated)
inactive: [13] 0.0873 | [14] 0.0984 | [15] 0.22 | [16] 0.113

COc1cc(OC)c(C2NC(=S)NC(C)=C2C(=O)Nc2ccccc2Cl)cc1OC (configuration not stated)
inactive: [13] 0.0713 | [14] 0.0952 | [15] 0.0303 | [16] 0.0128

CC(C)C[C@H](NC(=O)OCC1c2ccccc2-c2ccccc21)C(=O)O
inactive: [13] 0.0635 | [14] 0.0579 | [15] 0.116 | [16] -0.00318

CC(C)CCCC(C)C1CCC2C3CCC4CC(=O)CCC4(C)C3CCC12C (configuration not stated)
inactive: [13] 0.027 | [14] 0.0292 | [15] 0.169 | [16] 0.017

C/C1=C\CC/C(C)=C/CC(C)(C)/C=C/C1
inactive: [13] 0.0853 | [14] 0.0875 | [15] 0.112 | [16] 0.0862

Cc1ccc(C(C)C)cc2c(C)ccc1-2
inactive: [13] 0.0556 | [14] -0.0467 | [15] 0.0686 | [16] 0.0228

C=C1CCC2C(CC2(C)C)C(=C)CCC1=NO (configuration not stated)
inactive: [13] 0.105 | [14] 0.00367 | [15] 0.133 | [16] 0.0769

CC(C)=CCc1c(O)cc(C)oc1=O
inactive: [13] 0.0912 | [14] -0.0147 | [15] 0.109 | [16] -0.0401
